# Test results reported in article PMC11062922 (Nature Chemical Biology, 2023).
# Like-named read-outs stand apart in the source and are kept apart here.
# Columns and labels:
# TBK1 = conditions: read-out: apparent Kd, n = 1
# TGFBR1 = conditions: read-out: apparent Kd, n = 1
substance,measurement,setting,value
Lestaurtinib,potency estimated from few doses,"TBK1; compound concentrations:100 nM and 1000 nM (sheet 'Lestaurtinib' of Supplementary Table 1),run:Lestaurtinib_02407_R3,Plate:MR005",1.33 µM
same,potency estimated from few doses,"TBK1; compound concentrations:100 nM and 1000 nM (sheet 'Lestaurtinib' of Supplementary Table 1),run:Lestaurtinib_02422_R1,Plate:MR006",0.703 µM
same,potency estimated from few doses,"TBK1; compound concentrations:100 nM and 1000 nM (sheet 'Lestaurtinib' of Supplementary Table 1),run:Lestaurtinib_02438_R2,Plate:MR008",1.32 µM
same,potency estimated from few doses,"TBK1; compound concentrations:100 nM and 1000 nM (sheet 'Lestaurtinib' of Supplementary Table 1),run:Lestaurtinib_02443_R1,Plate:MR009",1.62 µM
same,potency estimated from few doses,"TBK1; compound concentrations:100 nM and 1000 nM (sheet 'Lestaurtinib' of Supplementary Table 1),run:Lestaurtinib_02443_R3,Plate:MR009",0.884 µM
same,potency estimated from few doses,"TBK1; compound concentrations:100 nM and 1000 nM (sheet 'Lestaurtinib' of Supplementary Table 1),run:Lestaurtinib_02473_R2,Plate:MR010",1.37 µM
same,potency estimated from few doses,"TBK1; compound concentrations:100 nM and 1000 nM (sheet 'Lestaurtinib' of Supplementary Table 1),run:Lestaurtinib_02473_R3,Plate:MR010",0.851 µM
same,potency estimated from few doses,"TBK1; compound concentrations:100 nM and 1000 nM (sheet 'Lestaurtinib' of Supplementary Table 1),run:Lestaurtinib_02482_R1,Plate:MR011",1.35 µM
same,potency estimated from few doses,"TBK1; compound concentrations:100 nM and 1000 nM (sheet 'Lestaurtinib' of Supplementary Table 1),run:Lestaurtinib_02482_R2,Plate:MR011",1.32 µM
same,potency estimated from few doses,"TBK1; compound concentrations:100 nM and 1000 nM (sheet 'Lestaurtinib' of Supplementary Table 1),run:Lestaurtinib_02487_R1,Plate:MR012",0.95 µM
same,potency estimated from few doses,"TBK1; compound concentrations:100 nM and 1000 nM (sheet 'Lestaurtinib' of Supplementary Table 1),run:Lestaurtinib_02487_R2,Plate:MR012",1.51 µM
same,potency estimated from few doses,"TBK1; compound concentrations:100 nM and 1000 nM (sheet 'Lestaurtinib' of Supplementary Table 1),run:Lestaurtinib_02496_R2,Plate:MR013",1.24 µM
same,potency estimated from few doses,"TBK1; compound concentrations:100 nM and 1000 nM (sheet 'Lestaurtinib' of Supplementary Table 1),run:Lestaurtinib_02496_R3,Plate:MR013",1.35 µM
same,potency estimated from few doses,"TBK1; compound concentrations:100 nM and 1000 nM (sheet 'Lestaurtinib' of Supplementary Table 1),run:Lestaurtinib_02566_R1,Plate:MR014",0.854 µM
same,potency estimated from few doses,"TBK1; compound concentrations:100 nM and 1000 nM (sheet 'Lestaurtinib' of Supplementary Table 1),run:Lestaurtinib_02566_R2,Plate:MR014",1.41 µM
same,potency estimated from few doses,"TBK1; compound concentrations:100 nM and 1000 nM (sheet 'Lestaurtinib' of Supplementary Table 1),run:Lestaurtinib_02577_R1,Plate:MR016",0.807 µM
same,potency estimated from few doses,"TBK1; compound concentrations:100 nM and 1000 nM (sheet 'Lestaurtinib' of Supplementary Table 1),run:Lestaurtinib_02584_R3,Plate:MR017",1.41 µM
same,potency estimated from few doses,"TBK1; compound concentrations:100 nM and 1000 nM (sheet 'Lestaurtinib' of Supplementary Table 1),run:Lestaurtinib_02601_R1,Plate:MR018",1.21 µM
same,potency estimated from few doses,"TBK1; compound concentrations:100 nM and 1000 nM (sheet 'Lestaurtinib' of Supplementary Table 1),run:Lestaurtinib_02601_R2,Plate:MR018",1.76 µM
same,potency estimated from few doses,"TBK1; compound concentrations:100 nM and 1000 nM (sheet 'Lestaurtinib' of Supplementary Table 1),run:Lestaurtinib_02601_R3,Plate:MR018",1.7 µM
same,potency estimated from few doses,"TBK1; compound concentrations:100 nM and 1000 nM (sheet 'Lestaurtinib' of Supplementary Table 1),run:Lestaurtinib_02606_R1,Plate:MR019",1.53 µM
same,potency estimated from few doses,"TBK1; compound concentrations:100 nM and 1000 nM (sheet 'Lestaurtinib' of Supplementary Table 1),run:Lestaurtinib_02624_R1,Plate:MR020",1.91 µM
same,potency estimated from few doses,"TBK1; compound concentrations:100 nM and 1000 nM (sheet 'Lestaurtinib' of Supplementary Table 1),run:Lestaurtinib_02624_R2,Plate:MR020",1.4 µM
same,potency estimated from few doses,"TBK1; compound concentrations:100 nM and 1000 nM (sheet 'Lestaurtinib' of Supplementary Table 1),run:Lestaurtinib_02624_R3,Plate:MR020",1.46 µM
same,potency estimated from few doses,"TBK1; compound concentrations:100 nM and 1000 nM (sheet 'Lestaurtinib' of Supplementary Table 1),run:Lestaurtinib_02741_R3,Plate:MR023",1.51 µM
same,potency estimated from few doses,"TBK1; compound concentrations:100 nM and 1000 nM (sheet 'Lestaurtinib' of Supplementary Table 1),run:Lestaurtinib_02748_R2,Plate:MR024",1.31 µM
same,potency estimated from few doses,"TBK1; compound concentrations:100 nM and 1000 nM (sheet 'Lestaurtinib' of Supplementary Table 1),run:Lestaurtinib_02752_R2,Plate:MR025",0.837 µM
same,potency estimated from few doses,"TBK1; compound concentrations:100 nM and 1000 nM (sheet 'Lestaurtinib' of Supplementary Table 1),run:Lestaurtinib_02752_R3,Plate:MR025",0.961 µM
same,potency estimated from few doses,"TBK1; compound concentrations:100 nM and 1000 nM (sheet 'Lestaurtinib' of Supplementary Table 1),run:Lestaurtinib_02765_R2,Plate:MR026",1.3 µM
same,potency estimated from few doses,"TBK1; compound concentrations:100 nM and 1000 nM (sheet 'Lestaurtinib' of Supplementary Table 1),run:Lestaurtinib_02766_R1,Plate:MR027",0.972 µM
same,potency estimated from few doses,"TBK1; compound concentrations:100 nM and 1000 nM (sheet 'Lestaurtinib' of Supplementary Table 1),run:Lestaurtinib_02766_R3,Plate:MR027",1.3 µM
same,potency estimated from few doses,"TBK1; compound concentrations:100 nM and 1000 nM (sheet 'Lestaurtinib' of Supplementary Table 1),run:Lestaurtinib_02768_R2,Plate:MR028",1.93 µM
same,potency estimated from few doses,"TBK1; compound concentrations:100 nM and 1000 nM (sheet 'Lestaurtinib' of Supplementary Table 1),run:Lestaurtinib_02768_R3,Plate:MR028",1.33 µM
same,potency estimated from few doses,"TBK1; compound concentrations:100 nM and 1000 nM (sheet 'Lestaurtinib' of Supplementary Table 1),run:Lestaurtinib_02795_R1,Plate:MR022",1.8 µM
same,potency estimated from few doses,"TBK1; compound concentrations:100 nM and 1000 nM (sheet 'Lestaurtinib' of Supplementary Table 1),run:Lestaurtinib_02795_R2,Plate:MR022",1.37 µM
same,potency estimated from few doses,"TBK1; compound concentrations:100 nM and 1000 nM (sheet 'Lestaurtinib' of Supplementary Table 1),run:Lestaurtinib_02795_R3,Plate:MR022",1.7 µM
same,potency estimated from few doses,"TBK1; compound concentrations:100 nM and 1000 nM (sheet 'Lestaurtinib' of Supplementary Table 1),run:Lestaurtinib_02802_R1,Plate:MR029",0.976 µM
same,potency estimated from few doses,"TBK1; compound concentrations:100 nM and 1000 nM (sheet 'Lestaurtinib' of Supplementary Table 1),run:Lestaurtinib_02802_R2,Plate:MR029",1.3 µM
same,potency estimated from few doses,"TBK1; compound concentrations:100 nM and 1000 nM (sheet 'Lestaurtinib' of Supplementary Table 1),run:Lestaurtinib_03172_R2,Plate:MR031",1.75 µM
same,potency estimated from few doses,"TBK1; compound concentrations:100 nM and 1000 nM (sheet 'Lestaurtinib' of Supplementary Table 1),run:Lestaurtinib_03260_R1,Plate:MR033",1.46 µM
same,potency estimated from few doses,"TBK1; compound concentrations:100 nM and 1000 nM (sheet 'Lestaurtinib' of Supplementary Table 1),run:Lestaurtinib_03260_R2,Plate:MR033",1.58 µM
same,potency estimated from few doses,"TBK1; compound concentrations:100 nM and 1000 nM (sheet 'Lestaurtinib' of Supplementary Table 1),run:Lestaurtinib_03260_R3,Plate:MR033",1.24 µM
same,potency estimated from few doses,"TGFBR1; compound concentrations:100 nM and 1000 nM (sheet 'Lestaurtinib' of Supplementary Table 1),run:Lestaurtinib_02339_R2,Plate:MR001",1.53 µM
same,potency estimated from few doses,"TGFBR1; compound concentrations:100 nM and 1000 nM (sheet 'Lestaurtinib' of Supplementary Table 1),run:Lestaurtinib_02339_R3,Plate:MR001",1.42 µM
